Results: PubChem BioAssay
Activity calls are given as the source filed them. Unless noted, no rule for the calls is given here.

Key:
[1] = compound effects on lung adenocarcinoma cell viability – A549, calcein-AM fluorescence, 48 h, basal, profiling panel (AID 1162); settings: higher = more signal; also: test concentration not given here
[2] = compound effects on differentiated 3T3-L1 adipocyte viability – cell-based, 3T3-L1 adipocytes, calcein-AM fluorescence, 48 h, basal, profiling panel (AID 1163); settings: 3T3-L1 adipocytes viability, higher = more signal; also: test concentration not given here
[3] = compound effects on hepatocellular carcinoma cell viability – HepG2, calcein-AM fluorescence, 48 h, basal, profiling panel (AID 1164); settings: higher = more signal; also: test concentration not given here
[4] = compound effects on multiple myeloma cell viability – MM1S, calcein-AM fluorescence, 48 h, basal, profiling panel (AID 1165); settings: higher = more signal;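 also: viability of MM1S multiple myeloma cells under basal unstimulated conditions; test concentration not given here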
[5] = calcein-AM signal in unstimulated myeloma cells – cell-based, calcein-AM fluorescence, 48 h, PK04 Diversity Set, profiling panel (AID 1166); settings: RPMI8226 myeloma viability, higher = more signal;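 also: cells grown under basal conditions without added stimulus; test concentration not given here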
[6] = JC-1 mitochondrial signal, unstimulated HepG2 cells – cell-based, JC-1 fluorescence, 24 h, 100 nL compound, profiling panel (AID 1167); settings: HepG2 mitochondrial potential, higher = more signal; also: test concentration not given here
[7] = JC-1 mitochondrial signal, unstimulated adipocytes – cell-based, JC-1 fluorescence, 3T3-L1 adipocytes, 24 h, 100 nL compound, profiling panel (AID 1168); settings: JC-1 mitochondrial fluorescence, higher = more signal, called active from +8 up or from −8 down; also: test concentration not given here
[8] = JC-1 mitochondrial signal, unstimulated myeloma cells – cell-based, JC-1 fluorescence, RPMI8226, 24 h, 100 nL compound, profiling panel (AID 1169); settings: JC-1 mitochondrial potential fluorescence, higher = more signal; also: test concentration not given here
[9] = JC-1 mitochondrial signal, unstimulated MM1S myeloma – cell-based, JC-1 fluorescence, 24 h, 100 nL compound, profiling panel (AID 1170); settings: MM1S mitochondrial potential, higher = more signal; also: test concentration not given here
[10] = resazurin metabolic signal in A549 cells – cell-based, resazurin fluorescence, 24 h, PK04 Diversity Set, profiling panel (AID 1171); settings: A549 viability, higher = more signal, called active from +8 up or from −8 down; also: test concentration not given here
[11] = resazurin metabolic signal in HepG2 cells – cell-based, resazurin fluorescence, 24 h, PK04 Diversity Set, profiling panel (AID 1172); settings: HepG2 viability, higher = more signal; also: test concentration not given here
[12] = budding yeast growth changes without added modifier – OD600, strain BY4716, 24 h, basal condition, primary screen (AID 1173); settings: S. cerevisiae BY4716 growth, OD600, 24 h; higher = more signal, called active from +8 up or from −8 down
[13] = viability profiling in MM1S myeloma cells – cell-based, resazurin fluorescence, basal, 24 h, PK04 Diversity Set, profiling panel (AID 1174); settings: higher = more signal, called active from +8 up or from −8 down; also: test concentration not given here
[14] = molecular target: Dihydroorotate dehydrogenase (quinone), mitochondrial (Plasmodium falciparum (isolate 3D7)) (UniProt Q08210); assay: inhibition of P. falciparum DHODH – biochemical, C-terminal His tag, absorbance 600 nm, primary screen (AID 1175); settings: PfDHODH enzyme, DCIP absorbance 600 nm; higher = more signal, called active from +8 up or from −8 down;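 also: recombinant parasite enzyme with a five histidine tag at its C terminus; test concentration not given here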
Chain of Dihydroorotate dehydrogenase (quinone), mitochondrial (Plasmodium falciparum (isolate 3D7)) (Q08210 whole entry, looked up): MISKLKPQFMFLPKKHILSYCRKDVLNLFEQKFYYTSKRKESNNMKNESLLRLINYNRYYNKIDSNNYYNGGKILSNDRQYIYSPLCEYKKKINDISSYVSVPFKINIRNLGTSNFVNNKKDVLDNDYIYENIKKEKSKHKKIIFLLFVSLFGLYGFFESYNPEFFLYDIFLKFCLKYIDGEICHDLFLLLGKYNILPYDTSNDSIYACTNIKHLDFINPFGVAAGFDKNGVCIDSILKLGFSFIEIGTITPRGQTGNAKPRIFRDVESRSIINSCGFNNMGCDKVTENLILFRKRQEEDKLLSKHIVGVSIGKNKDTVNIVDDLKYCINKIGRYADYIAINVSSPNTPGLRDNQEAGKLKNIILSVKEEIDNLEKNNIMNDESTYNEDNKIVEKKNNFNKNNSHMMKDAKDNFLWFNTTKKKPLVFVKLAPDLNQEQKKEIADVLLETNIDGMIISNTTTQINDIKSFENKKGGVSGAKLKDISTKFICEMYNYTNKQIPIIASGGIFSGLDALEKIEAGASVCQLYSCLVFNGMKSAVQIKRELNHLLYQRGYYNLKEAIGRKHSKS

[15] = inhibition of PAO1 biofilm formation – strain PAO1, LB-PBS medium, absorbance 600 nm, primary screen (AID 1176); also: test concentration not given here; settings: P. aeruginosa PAO1 growth/biofilm, A600, 12 h; higher = more signal
[16] = growth modulation of vineyard yeast isolate – strain RM11-1a, OD600, basal, 24 h, primary screen (AID 1177);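 also: cultures grown under basal conditions with no added stressor; test concentration not given here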; settings: S. cerevisiae RM11-1a growth, OD600, 24 h; higher = more signal, called active from +8 up or from −8 down
[17] = growth of efflux-deficient E. coli DRC39 – strain DRC39, OD650, 24 h, E. coli filamentation inducers, primary screen (AID 1178);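 also: growth measured as culture turbidity by optical density at 650 nm; test concentration not given here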; settings: E. coli DRC39 acrAB, higher = more signal, called active from +8 up or from −8 down
[18] = growth of efflux-deficient E. coli DRC39 – strain DRC39, OD650, 48 h, E. coli filamentation inducers, primary screen (AID 1179);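 also: screen aims at cell division blockers that make cells filament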; settings: E. coli DRC39 delta-acrAB growth, higher = more signal, called active from +8 up or from −8 down
[19] = viability profiling in RPMI8226 myeloma cells – cell-based, resazurin fluorescence, basal, 24 h, PK04 Diversity Set, profiling panel (AID 1180); settings: higher = more signal;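 also: RPMI8826 multiple myeloma cell line at 5000 cells per well; test concentration not given here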
[20] = molecular target: E3 ubiquitin-protein ligase XIAP (Homo sapiens) (UniProt P98170); assay: small molecules binding XIAP protein – biophysical, small-molecule microarray, fluorescence 635 nm, primary screen (AID 1181); settings: higher = more signal;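 also: score merges 667 nm emission and signal to noise over triplicate slides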
Chain of E3 ubiquitin-protein ligase XIAP (Homo sapiens) (P98170 whole entry, looked up): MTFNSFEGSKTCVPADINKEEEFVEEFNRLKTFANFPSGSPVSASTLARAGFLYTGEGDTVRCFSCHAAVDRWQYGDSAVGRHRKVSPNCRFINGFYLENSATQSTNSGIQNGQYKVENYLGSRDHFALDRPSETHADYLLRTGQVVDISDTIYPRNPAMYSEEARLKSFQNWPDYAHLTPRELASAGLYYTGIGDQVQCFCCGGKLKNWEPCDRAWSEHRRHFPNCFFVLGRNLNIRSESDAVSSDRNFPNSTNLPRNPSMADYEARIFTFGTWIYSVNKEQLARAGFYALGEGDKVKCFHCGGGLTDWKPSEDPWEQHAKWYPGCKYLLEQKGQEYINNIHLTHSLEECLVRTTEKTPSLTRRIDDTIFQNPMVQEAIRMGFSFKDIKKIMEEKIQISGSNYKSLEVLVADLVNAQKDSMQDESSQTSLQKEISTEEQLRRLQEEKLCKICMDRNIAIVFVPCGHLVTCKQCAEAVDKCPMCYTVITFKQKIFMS

SMILES	z-score [1]	z-score [2]	z-score [3]	z-score [4]	z-score [5]	z-score [6]	z-score [7]	z-score [8]	z-score [9]	z-score [10]	z-score [11]	z-score [12]	z-score [13]	composite z-score [14]	z-score [15]	z-score [16]	z-score [17]	z-score [18]	z-score [19]	composite z-score [20]
CCOC(=O)C1=CC[C@@H](c2ccccc2F)N(S(=O)(=O)c2ccc(C)cc2)[C@H]1c1ccccc1	-0.982	-0.815	-0.244	-1.47	-0.413	2.25	-1.35 (inactive)	-0.0368	-1.24	2.12 (inactive)	0.325	0.837 (inactive)	-0.0773 (inactive)	-0.496 (inactive)	0.698 (inactive)	0.262 (inactive)	-0.308 (inactive)	-0.35 (inactive)	-0.781	-0.195
CC(C)NC(=O)[C@@]1(C)c2ccccc2C(=O)N(Cc2ccc(OC(F)(F)F)cc2)[C@H]1c1ccc(CO)cc1	-0.692	1.08	0.0903	-0.0831	-0.676	2.05	-0.682 (inactive)	-0.547	-1.67	-0.0752 (inactive)	-1.09	0.154 (inactive)	0.796 (inactive)	-0.852 (inactive)	0.559 (inactive)	0.973 (inactive)	-0.048 (inactive)	-0.6 (inactive)	0.959	-0.217
COc1cc(OC)c(C(O)C2C=CC3C(=O)N(Cc4ccccc4)C(=O)C3N2n2cnnc2)cc1Br (stereo not given)	-0.407	0.767	-0.161	-0.125	-0.0145	-0.769	0.771 (inactive)	-0.345	-0.395	-0.963 (inactive)	-0.797	-8.67 (active)	-0.982 (inactive)	-0.552 (inactive)	-0.169 (inactive)	-3.92 (inactive)	-0.514 (inactive)	-0.905 (inactive)	-1.21	0.197
COc1cc2c(cc1O)C=[N+](Cc1sc3ccccc3c1Cl)CC2	-0.47	0.425	-0.349	-0.278	-0.133	-1.06	-0.501 (inactive)	-0.143	-0.598	0.33 (inactive)	0.19	-1.04 (inactive)	-1.01 (inactive)	-1.18 (inactive)	0.034 (inactive)	-0.319 (inactive)	0.81 (inactive)	0.128 (inactive)	-0.496	0.158
COC(=O)C(CC#Cc1ccc2c(c1)[C@]1(C(=O)N2)[C@H](c2ccc(O)cc2)N2[C@H](c3ccccc3)[C@H](c3ccccc3)OC(=O)[C@H]2[C@@H]1C(=O)NC[C@H](O)c1ccccc1)C(=O)OC	-0.857	-0.909	-0.045	-1.58	-1.83	-2.42	-0.837 (inactive)	-0.829	-0.633	-0.407 (inactive)	-0.0495	0.677 (inactive)	-0.275 (inactive)	-3.93 (inactive)	0.87 (inactive)	0.379 (inactive)	0.062 (inactive)	-0.138 (inactive)	-1.37	-0.0013
COc1cc(C(O)C2C=CC3C(=O)N(C)C(=O)C3N2Nc2ccccc2)cc(OC)c1OC (stereo not given)	0.212	0.555	-0.0987	0.0355	0.438	-0.349	-0.604 (inactive)	0.221	-0.471	0.144 (inactive)	-0.237	-2.86 (inactive)	0.162 (inactive)	0.377 (inactive)	0.586 (inactive)	0.155 (inactive)	-0.654 (inactive)	-0.852 (inactive)	-0.0998	0.14
O=C(O)[C@@H]1[C@@H]2C(=O)N(c3ccccc3)C(=O)[C@@H]2C[C@@H]1Sc1ccccc1	-0.653	-0.832	-1.32	-0.939	-0.616	-0.829	-0.867 (inactive)	0.718	-0.773	0.0964 (inactive)	-0.303	0.308 (inactive)	-0.832 (inactive)	1.2 (inactive)	0.546 (inactive)	1.48 (inactive)	-0.719 (inactive)	-1.3 (inactive)	-1.09	-0.0907
COc1ccc(CCNC(=O)[C@@]2(Sc3ccc(C)cc3)CC(=O)N(Cc3ccccc3C(F)(F)F)[C@@H]2c2ccc(CO)cc2I)cc1	0.751	-0.178	-0.253	-2.41	-2.36	-1.03	-0.322 (inactive)	-0.714	-0.841	0.956 (inactive)	0.267	-5.78 (inactive)	-2.05 (inactive)	-1.6 (inactive)	-0.171 (inactive)	-1.77 (inactive)	0.0424 (inactive)	0.189 (inactive)	-1.72	0.1
CCCC[C@@H](O)C1=C(COC)C[C@H]2C(=O)N(C)C(=O)[C@H]2[C@H]1CO	1.28	1.13	1.48	-0.211	0.536	1.23	-0.987 (inactive)	0.335	-1.98	0.368 (inactive)	0.798	-3.7 (inactive)	-0.264 (inactive)	-1.43 (inactive)	1.04 (inactive)	-2.16 (inactive)	2.43 (inactive)	0.964 (inactive)	1.3	-0.109
